Compound activity from PubChem BioAssay.
This is a sample that favours compounds with a hit; in the whole collection about 7.4% have one here.
Rab9 promoter act: Rab9 promoter activation. Huh7 Rab9 promoter-luciferase reporter, luminescence, 24 h. Potency, µM (titrated, usually from 9.22 µM), for inactives: top-dose activation, negative = inhibition, most hits filed as activators. AID 485297. 320,000 compounds, 2.8% hits; further: % of control where 0% means no effect; nearly all actives have a fitted effect of over 60% in size
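Luminescence from Amplite-detected luciferase (10 minutes, ambient) reports Rab9 promoter activation. Before that, stable Rab9-luciferase Huh7 cells (1500/well, reduced-serum OP-MEM I plus 10% FBS) were exposed to compound for 24 hours at 37C.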
KinaseGlo FLuc: counter-screen: inhibitors of Kinase-Glo firefly luciferase; 200,000 compounds, 0.28% hits; Q27757; AID 1379; Kinase-Glo luciferase, ATP luminescence, 8 min; Potency, µM (highest dose often 38.3 µM), inactives show at the top dose activity change, negative = inhibition, actives largely listed as inhibitors; further: on the % scale 0 is the no-effect control and ±100 the full control effect; nearly all actives have a fitted effect of over 60% in size
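Light output from Kinase-Glo luciferase with luciferin and 10 uM ATP in 50 mM imidazole pH 7.2, KCl, MgCl2, Tween 20, BSA; compound pin-delivered, 8-min ambient incubation, then luminescence read.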
ELG1 genotoxic: induces genotoxicity in HEK293T cells with luciferase-tagged ELG1; Potency, µM (series often up to 46 µM), inactives show at the top dose activity change, positive = activation, actives largely listed as activators; 330,000 compounds, 1.3% hits; HEK293T ELG1-luciferase reporter, luminescence, 16 h; AID 504466; further: % of control where 0% means no effect; nearly all actives have a fitted effect of over 60% in size
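HEK293T cells expressing luciferase-tagged ELG1 were treated with compound or DMSO for 16 hr at 37°C. Luciferase activity was then read after 30 min with ONE-Glo at room temperature; rising signal flags genetic stress.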
FLuc counter: firefly luciferase modulation, counter-screen for miR-21 project | P08659 | purified FLuc, Km substrates, luminescence inhibition | Potency, µM (top dose mostly 57.5 µM), without a hit: top-dose activity change, negative = inhibition, hits mostly inhibitors | 360,000 compounds, 6.9% hits;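 further: plate controls were vehicle for no effect and reference inhibitor for full effect; nearly all actives have a fitted effect of over 55% in size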
Target sequence (P08659 whole entry, looked up): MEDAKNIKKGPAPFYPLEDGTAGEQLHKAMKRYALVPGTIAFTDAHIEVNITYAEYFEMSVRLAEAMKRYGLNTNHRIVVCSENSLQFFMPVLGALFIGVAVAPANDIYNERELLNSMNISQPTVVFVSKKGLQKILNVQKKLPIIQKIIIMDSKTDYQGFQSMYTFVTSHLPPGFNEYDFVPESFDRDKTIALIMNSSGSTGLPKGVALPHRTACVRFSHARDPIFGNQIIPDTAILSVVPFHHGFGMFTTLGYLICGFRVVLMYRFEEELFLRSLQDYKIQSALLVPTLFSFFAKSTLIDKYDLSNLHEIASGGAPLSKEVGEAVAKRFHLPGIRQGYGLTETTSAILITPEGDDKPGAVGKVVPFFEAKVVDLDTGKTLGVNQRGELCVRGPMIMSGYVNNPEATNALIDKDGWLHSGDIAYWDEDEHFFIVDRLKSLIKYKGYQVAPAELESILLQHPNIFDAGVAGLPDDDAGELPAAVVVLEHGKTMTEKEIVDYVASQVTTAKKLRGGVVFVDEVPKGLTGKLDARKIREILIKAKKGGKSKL
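Purified P. pyralis luciferase, 10 nM final, with Km-level 10 uM D-luciferin and 10 uM ATP in 50 mM Tris acetate pH 7.5, 10 mM Mg acetate, 0.01% Tween-20, 0.05% BSA; 6-point qHTS titration about 60 µM downward; luminescence read.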
SMN2 splice up: SMN2 splice variant enhancement. HEK293 SMN2-luciferase splicing reporter, luminescence, 30-36 h. Potency, µM (top dose mostly 46.1 µM), inactives show top-dose activity change, positive = activation, actives largely listed as activators. 210,000 compounds, 2.8% hits. AID 1458; further: % of control where 0% means no effect; nearly all actives have a fitted effect of over 55% in size
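HEK293 cells carry an SMN2 […]–luciferase reporter in which exon 7 inclusion puts luciferase in frame. Cells were plated 10-12 h before compound addition, then incubated 30-36 h at 37C. ONE-Glo luminescence was read; sodium butyrate at 4.5 mM final served as control.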
NPC1 prom act: activates the NPC1 promoter; Potency, µM (doses to about 9.22 µM), inactives show at the highest dose activation, actives largely listed as activators; Huh7 NPC1 promoter luciferase reporter, 24 h; 320,000 compounds, 2.4% hits; further: % of control where 0% means no effect; nearly all actives have a fitted effect of over 60% in size
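Stable NPC1-promoter luciferase Huh7 line; cpd (DMSO) 24 h, 37 °C, 5% CO2; Amplite luciferase reagent 10 min RT; luminescence readout. qHTS format.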
An asterisk follows results filed as active; ? = inconclusive; nt = no result given; ! = not active in a repeat; [ ] = dose if it differs, or a comment. The call rests on the fitted dose curve; in most records, active means well fitted curve in the direction sought with a large enough effect; inconclusive means small, poorly fitted or top-dose-only effect, or another doubt; inactive means no such curve, though single readings can be large; an effect the other way counts as inactive or inconclusive. Potency means the concentration at half of the fitted maximal effect.

SMILES	Rab9 promoter act	KinaseGlo FLuc	ELG1 genotoxic	FLuc counter	SMN2 splice up	NPC1 prom act
CC(=O)N1CCC2(CC1)CN(C(c1ccccc1)c1ccccc1)C2	nt	-1%	nt	nt	0%	nt
COCC(=O)Nc1ccccc1C(=O)Nc1ccc(OC)cc1	2.8µM*	0%	?	1%	?	?
CN(C)c1ncnc2ccc(-c3ccccc3C#N)cc12	nt	-1%	nt	nt	-22%	nt
CCOC(=O)CNC(c1ccccc1)c1cc(Br)ccc1NC(=O)c1ccc(Cl)cc1 (stereo unspecified)	nt	nt	nt	1%	-13%	nt
COc1ccc(C(=O)c2cc3c(cc2[N+](=O)[O-])OCCO3)cc1	1%	1%	4%	-1%	nt	-1%
Cc1ccc(-c2noc(C3CCCN(C(=O)c4ccccc4Br)C3)n2)o1 (stereo unspecified)	?	nt	19%	?	nt	?
COc1ccc(NC(=O)c2ccc(-c3ccccc3C(F)(F)F)o2)cc1	4%	-1%	9%	19µM*	-1%	8%
Cn1c(N2CCOCC2)c(/C=N/OC(=O)c2ccc(F)cc2)c2ccccc21	-33%	-2%	-5%	9.5µM*	-70%	-18%
Cc1c(CC(=O)O)c(=O)oc2cc3c(cc12)CCC(C)(C)O3	-2%	nt	-1%	3%	nt	-6%
O=C(O)c1c2c(nc3ccccc13)-c1ccccc1CC2	-2%	-1%	8%	11µM*	nt	-1%
Oc1c(C=NCc2ccccc2)sc2ccccc12	2.8µM*	1%	?	11µM*	2%	?
COC(=O)NC(/C=C/c1ccccc1)C(C(C)=O)C(=O)OC (stereo unspecified)	nt	-1%	nt	nt	-7%	nt
Cc1no[n+]([O-])c1COc1ccc(/C=C2\NC(=S)NC2=O)cc1	-4%	3%	16%	-8%	-11%	0%
COc1cccc(C(=O)Nc2cccc(NC(=O)c3ccc(Cl)cc3Cl)c2)c1	nt	nt	nt	7.6µM*	-9%	nt
NC(Cc1ccccc1)=NCC(=O)O	nt	-4%[7.66 µM]	nt	nt	-7%[9.22 µM]	nt
CCc1ccc(CNC(=O)c2ccc(NC(=O)N3CC(C)Sc4ccccc43)cc2)cc1 (stereo unspecified)	nt	nt	nt	2%	2%	nt
Cc1nc2cc(C(=O)O)ccc2s1	2.8µM*	1%	?	17µM*	11µM*	1.4µM*
CCCCc1c(C)c(C#N)c2[nH]c3ccccc3n2c1=O	-7%	-3%	-12%	2%	nt	0%
O=C(c1ccccc1)n1c(=S)nc2ccccn21	3.5µM*	nt	0.33µM*	0.43µM*	nt	1µM*
COc1ccc(-c2csc(NC(=O)c3cccc(N4C(=O)CCC4=O)c3)n2)cc1C	0%	nt	-6%	11µM*	nt	1%
O=C(CC(c1cccs1)N1Cc2ccccc2C1=O)Nc1ccccc1 (stereo unspecified)	nt	nt	nt	-4%	nt	nt
CC(C)(C)C1CCc2nc(NC(=O)COc3ccccc3[N+](=O)[O-])sc2C1 (stereo unspecified)	nt	nt	nt	-5%	nt	nt
O=C(CN1CCN(Cc2ccccc2Cl)C1=O)NCc1ccccc1Cl	nt	nt	nt	-15%	-4%	nt
O=C(COc1ccc(Br)cc1Cl)NC(=O)NC1CCCC1	?	nt	?	9.5µM*	nt	29%
Cc1nc(N2CCCC2)ncc1C(=O)N1CCN(c2ccccc2F)CC1	nt	nt	nt	3%	nt	nt
SMILES	Rab9 promoter act	KinaseGlo FLuc	ELG1 genotoxic	FLuc counter	SMN2 splice up	NPC1 prom act
O=C(N/N=C/c1ccco1)c1cc2ccccc2o1	19%	nt	12%	17µM*	nt	15%
CCCSc1nsc(NC(=O)CCC)n1	1.4µM*	-2%	8%	12µM*	5µM*	2.8µM*
O=C(O)c1cccc(NC(=O)c2cc(NC(=O)c3ccccc3)cc(NC(=O)c3ccccc3)c2)c1	3%	nt	6%	?	nt	0%
Cc1cc(N/N=C/c2ccccc2Cl)nc(NCc2ccccc2)n1	-5%	-3%	-7%	7.6µM*	-31%	-2%
O=C(Nc1cccc(O)c1)C(=O)Nc1ccccn1	3.5µM*	4.5µM*	?	1.5µM*	10µM*	?
CCc1ccccc1NC(=O)C1CCN(C2=NS(=O)(=O)C(c3ccc(C)c(C)c3)=C2C)CC1	nt	nt	nt	-6%	nt	nt
Nc1nc2ccc(OC(F)(F)F)cc2s1	10µM*!	-1%	16%	?	?	10µM*!
O=c1c2[nH]c3ccc(F)cc3c2ncn1Cc1ccncc1	0%	nt	0%	1%	nt	-2%
Cc1ccc(-c2cc(-c3ccc(F)cc3)n[nH]2)c(O)c1	4µM*	nt	?	4.3µM*	nt	?
CC1Cc2cc(/C=C3/SC(=S)NC3=O)ccc2O1 (stereo unspecified)	4µM*	nt	11%	2.7µM*	nt	?
COc1ccc(CNc2ncnc3c2[nH]c2ccccc23)cc1	-17%	nt	-8%	?	nt	-5%
C/C(=C\c1ccc(N)cc1)c1nc2ccccc2[nH]1	2.2µM*	nt	?	3µM*	nt	2.5µM*
Cc1cccc(NC(=O)c2ccc(S(=O)(=O)N(C)C)cc2)n1	18%	-2%	?	-11%	-2%	22%
CC(C)C(=O)Nc1ccc2nn(-c3ccc(F)cc3)nc2c1	0.089µM*	nt	?	0.85µM*	nt	0.11µM*
CN(C)c1ccc(NC(=O)Cn2cc(S(=O)(=O)Cc3ccccc3Cl)c3ccccc32)cc1	nt	nt	nt	9.5µM*	nt	nt
O=C(NCc1csc(-c2cccs2)n1)c1ccccc1	23%	nt	12%	?	nt	?
COc1ccc(C(=O)N/N=C/c2ccccc2OC(=O)c2ccccc2)cc1	-8%	nt	21µM*	?	nt	?
COCc1cc(C)nc2sc(C(=O)Nc3ccccc3OC)c(N)c12	-1%	nt	-1%	17µM*	nt	-7%
COc1cccc2cc(C(=O)Nc3cccc(C)n3)c(=O)oc12	?	-2%	2.3µM*	0.21µM*	-8%	22%
c1ccc2c(-c3nn[nH]n3)cccc2c1	-1%	1%	0%	-1%	-6%	1%
O=C(Nc1ccccc1)Nc1ccc2ccccc2c1	3.5µM*	nt	14%	?	nt	2.5µM*
COc1cc(/C=C(\C#N)c2ccccn2)cc(OC)c1O	-1%	nt	0%	-4%	nt	-7%
COc1c(CO)cc(CO)cc(CO)c1=O	nt	-1%	nt	nt	10%	nt
COc1cc2cc(/C=C/C(=O)c3ccco3)c(Cl)nc2cc1OC	-6%	-6%	7%	-5%	?	-3%
CC1(C)CC(=O)c2sc(NC(=O)c3cccs3)nc2C1	0.5µM*	?	?	0.76µM*	2.2µM*	?
CC(N)(COP(=O)(O)O)C(=O)O (stereo unspecified)	nt	nt	nt	nt	-8%	nt
Fc1ccc(Nc2nc(-c3cccnc3)cs2)cc1	?	3%	?	3µM*	13µM*	8%
CCc1ccc(C(=O)NC(=S)Nc2ccc3c(c2)OCCO3)cc1	4µM*	3%	?	6µM*	11µM*	2.8µM*
